Experimental data from the supplement of paper PMC11732987, “Enantioselective OTUD7B fragment discovery through chemoproteomics screening and high-throughput optimisation” (Communications Chemistry, 2025).

How the values were obtained:
Test in all cases: log2 ratio of Biotin-Ahx-Ub-VS probe labelling (fragment/DMSO); higher = less target engagement (more negative = stronger competition), active = hit call of the paper (q ≤ 0.05, log2 ratio ≤ -1)
Details in all cases: compound concentration: 200 uM; treatment time: 3 h
ALG13 = target: T1, ALG13 (UniProt Q9NP73)
T1 sequence (whole entry): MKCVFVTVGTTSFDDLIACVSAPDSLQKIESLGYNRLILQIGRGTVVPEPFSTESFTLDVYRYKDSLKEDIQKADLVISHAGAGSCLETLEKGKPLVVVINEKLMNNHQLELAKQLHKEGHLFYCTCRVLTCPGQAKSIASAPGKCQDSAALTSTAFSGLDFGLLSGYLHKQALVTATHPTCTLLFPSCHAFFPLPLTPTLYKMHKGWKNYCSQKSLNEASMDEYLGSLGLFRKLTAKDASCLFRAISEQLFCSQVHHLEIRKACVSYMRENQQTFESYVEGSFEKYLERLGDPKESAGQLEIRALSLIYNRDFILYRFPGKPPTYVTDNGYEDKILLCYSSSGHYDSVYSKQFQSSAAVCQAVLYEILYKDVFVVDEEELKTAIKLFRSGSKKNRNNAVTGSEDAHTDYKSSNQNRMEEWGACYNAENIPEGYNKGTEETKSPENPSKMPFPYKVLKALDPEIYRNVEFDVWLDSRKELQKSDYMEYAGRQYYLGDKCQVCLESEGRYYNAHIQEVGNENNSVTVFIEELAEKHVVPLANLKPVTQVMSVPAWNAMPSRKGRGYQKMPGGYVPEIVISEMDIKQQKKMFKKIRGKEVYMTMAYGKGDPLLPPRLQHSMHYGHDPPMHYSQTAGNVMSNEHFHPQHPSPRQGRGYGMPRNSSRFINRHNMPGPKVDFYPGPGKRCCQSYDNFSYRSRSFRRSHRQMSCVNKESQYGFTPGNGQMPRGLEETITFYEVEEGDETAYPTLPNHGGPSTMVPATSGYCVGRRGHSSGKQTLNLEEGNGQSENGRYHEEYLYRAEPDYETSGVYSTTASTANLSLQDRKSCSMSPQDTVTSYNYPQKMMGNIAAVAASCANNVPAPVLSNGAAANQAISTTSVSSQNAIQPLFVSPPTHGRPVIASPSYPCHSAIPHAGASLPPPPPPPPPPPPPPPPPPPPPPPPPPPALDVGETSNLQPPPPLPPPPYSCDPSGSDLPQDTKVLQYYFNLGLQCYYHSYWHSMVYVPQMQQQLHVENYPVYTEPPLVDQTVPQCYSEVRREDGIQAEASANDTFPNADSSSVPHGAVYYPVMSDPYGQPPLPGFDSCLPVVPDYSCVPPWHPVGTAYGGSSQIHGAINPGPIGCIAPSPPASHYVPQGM
Method in brief: (§1)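 Fragment (200 µM) or vehicle was incubated for 3 h with triplicate HEK293T lysate samples of 495 µg, which were then treated with Biotin-Ahx-Ub-VS at 0.5 µM final for 1 h. Labelled DUBs were enriched on NeutrAvidin, digested with LysC and trypsin, and analysed by diaPASEF LC-MS/MS. Values are average log2 fragment/vehicle ratios from an unpaired t-test on global-median-normalised Spectronaut label-free quantities, using proteins with ≥2 unique peptides.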

ATXN3 = ATXN3 (UniProt P54252)
Sequence of ATXN3 (P54252 whole entry): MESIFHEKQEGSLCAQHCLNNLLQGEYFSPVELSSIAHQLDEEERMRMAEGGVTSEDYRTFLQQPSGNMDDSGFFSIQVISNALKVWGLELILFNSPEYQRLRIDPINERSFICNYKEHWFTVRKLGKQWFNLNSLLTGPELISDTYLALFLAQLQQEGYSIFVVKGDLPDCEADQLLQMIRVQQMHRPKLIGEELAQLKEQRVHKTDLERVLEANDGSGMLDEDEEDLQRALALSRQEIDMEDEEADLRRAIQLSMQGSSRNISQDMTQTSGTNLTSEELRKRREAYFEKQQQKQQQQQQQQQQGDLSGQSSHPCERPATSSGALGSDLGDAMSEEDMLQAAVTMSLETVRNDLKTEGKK
Method in brief: as §1

BAP1 = target: T2, BAP1 (UniProt Q92560)
T2 sequence (whole entry): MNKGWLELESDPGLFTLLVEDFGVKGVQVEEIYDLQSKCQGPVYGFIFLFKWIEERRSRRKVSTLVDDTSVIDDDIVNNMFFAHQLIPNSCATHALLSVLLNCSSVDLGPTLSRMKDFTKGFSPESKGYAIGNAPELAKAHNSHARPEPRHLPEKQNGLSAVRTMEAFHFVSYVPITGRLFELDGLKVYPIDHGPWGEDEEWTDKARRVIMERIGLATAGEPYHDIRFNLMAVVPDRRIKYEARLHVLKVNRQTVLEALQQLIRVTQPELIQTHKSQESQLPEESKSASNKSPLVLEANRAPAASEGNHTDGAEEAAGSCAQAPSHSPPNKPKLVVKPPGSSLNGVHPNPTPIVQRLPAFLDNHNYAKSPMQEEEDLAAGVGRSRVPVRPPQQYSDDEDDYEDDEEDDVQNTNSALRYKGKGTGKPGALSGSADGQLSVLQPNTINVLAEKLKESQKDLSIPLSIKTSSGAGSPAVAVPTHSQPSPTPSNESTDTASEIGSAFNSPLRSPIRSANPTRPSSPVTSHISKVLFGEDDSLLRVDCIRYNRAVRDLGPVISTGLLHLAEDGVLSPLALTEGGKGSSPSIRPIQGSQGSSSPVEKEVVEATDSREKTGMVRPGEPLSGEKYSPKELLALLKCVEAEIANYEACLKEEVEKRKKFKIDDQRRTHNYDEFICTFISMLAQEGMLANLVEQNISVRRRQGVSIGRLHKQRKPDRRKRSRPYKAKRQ
Method in brief: as §1

EIF3F = EIF3F (UniProt O00303)
Sequence of EIF3F (O00303 whole entry): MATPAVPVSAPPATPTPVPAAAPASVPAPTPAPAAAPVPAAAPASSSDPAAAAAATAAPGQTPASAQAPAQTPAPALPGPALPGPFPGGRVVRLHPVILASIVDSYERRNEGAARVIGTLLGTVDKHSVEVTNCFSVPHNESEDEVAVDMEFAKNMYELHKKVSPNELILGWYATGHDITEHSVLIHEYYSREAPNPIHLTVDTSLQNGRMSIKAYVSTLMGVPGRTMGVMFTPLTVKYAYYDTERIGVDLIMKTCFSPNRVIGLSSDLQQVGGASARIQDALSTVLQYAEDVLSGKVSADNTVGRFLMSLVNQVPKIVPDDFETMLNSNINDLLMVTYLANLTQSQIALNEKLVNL
Method in brief: as §1

EIF3H = EIF3H (UniProt O15372)
Sequence of EIF3H (O15372 whole entry): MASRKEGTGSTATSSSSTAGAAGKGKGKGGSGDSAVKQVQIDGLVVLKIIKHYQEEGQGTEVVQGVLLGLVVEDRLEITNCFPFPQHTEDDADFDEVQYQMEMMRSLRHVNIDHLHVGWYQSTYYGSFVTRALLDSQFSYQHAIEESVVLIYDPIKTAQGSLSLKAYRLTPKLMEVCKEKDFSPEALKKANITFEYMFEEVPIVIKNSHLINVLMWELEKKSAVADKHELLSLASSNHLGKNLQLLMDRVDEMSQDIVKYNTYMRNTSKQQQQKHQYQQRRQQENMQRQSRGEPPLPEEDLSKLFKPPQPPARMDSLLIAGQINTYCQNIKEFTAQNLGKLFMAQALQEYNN
Method in brief: as §1

FAM105A = target: T3, FAM105A (UniProt Q9NUU6)
T3 sequence (whole entry): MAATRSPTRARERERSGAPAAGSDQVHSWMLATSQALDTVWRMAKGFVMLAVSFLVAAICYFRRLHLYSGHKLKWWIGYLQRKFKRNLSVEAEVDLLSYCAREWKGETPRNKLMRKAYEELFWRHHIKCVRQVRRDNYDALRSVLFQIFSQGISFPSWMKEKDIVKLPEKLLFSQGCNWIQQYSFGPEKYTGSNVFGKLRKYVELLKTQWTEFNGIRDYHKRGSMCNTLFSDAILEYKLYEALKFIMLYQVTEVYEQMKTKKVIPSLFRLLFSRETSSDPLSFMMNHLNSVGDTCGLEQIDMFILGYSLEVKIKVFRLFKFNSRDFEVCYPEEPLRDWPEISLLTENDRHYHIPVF
Method in brief: as §1

OTUB1 = OTUB1 (UniProt Q96FW1)
Sequence of OTUB1 (Q96FW1 whole entry): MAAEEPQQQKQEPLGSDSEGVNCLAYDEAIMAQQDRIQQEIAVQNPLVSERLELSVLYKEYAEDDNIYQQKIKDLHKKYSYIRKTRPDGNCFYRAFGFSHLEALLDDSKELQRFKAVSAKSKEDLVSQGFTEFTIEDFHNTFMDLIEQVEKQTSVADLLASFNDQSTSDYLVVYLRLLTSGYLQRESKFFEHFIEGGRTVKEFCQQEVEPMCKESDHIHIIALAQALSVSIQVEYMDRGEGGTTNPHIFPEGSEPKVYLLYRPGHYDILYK
Method in brief: as §1

OTUD4 = target: T4, OTUD4 (UniProt Q01804)
T4 sequence (whole entry): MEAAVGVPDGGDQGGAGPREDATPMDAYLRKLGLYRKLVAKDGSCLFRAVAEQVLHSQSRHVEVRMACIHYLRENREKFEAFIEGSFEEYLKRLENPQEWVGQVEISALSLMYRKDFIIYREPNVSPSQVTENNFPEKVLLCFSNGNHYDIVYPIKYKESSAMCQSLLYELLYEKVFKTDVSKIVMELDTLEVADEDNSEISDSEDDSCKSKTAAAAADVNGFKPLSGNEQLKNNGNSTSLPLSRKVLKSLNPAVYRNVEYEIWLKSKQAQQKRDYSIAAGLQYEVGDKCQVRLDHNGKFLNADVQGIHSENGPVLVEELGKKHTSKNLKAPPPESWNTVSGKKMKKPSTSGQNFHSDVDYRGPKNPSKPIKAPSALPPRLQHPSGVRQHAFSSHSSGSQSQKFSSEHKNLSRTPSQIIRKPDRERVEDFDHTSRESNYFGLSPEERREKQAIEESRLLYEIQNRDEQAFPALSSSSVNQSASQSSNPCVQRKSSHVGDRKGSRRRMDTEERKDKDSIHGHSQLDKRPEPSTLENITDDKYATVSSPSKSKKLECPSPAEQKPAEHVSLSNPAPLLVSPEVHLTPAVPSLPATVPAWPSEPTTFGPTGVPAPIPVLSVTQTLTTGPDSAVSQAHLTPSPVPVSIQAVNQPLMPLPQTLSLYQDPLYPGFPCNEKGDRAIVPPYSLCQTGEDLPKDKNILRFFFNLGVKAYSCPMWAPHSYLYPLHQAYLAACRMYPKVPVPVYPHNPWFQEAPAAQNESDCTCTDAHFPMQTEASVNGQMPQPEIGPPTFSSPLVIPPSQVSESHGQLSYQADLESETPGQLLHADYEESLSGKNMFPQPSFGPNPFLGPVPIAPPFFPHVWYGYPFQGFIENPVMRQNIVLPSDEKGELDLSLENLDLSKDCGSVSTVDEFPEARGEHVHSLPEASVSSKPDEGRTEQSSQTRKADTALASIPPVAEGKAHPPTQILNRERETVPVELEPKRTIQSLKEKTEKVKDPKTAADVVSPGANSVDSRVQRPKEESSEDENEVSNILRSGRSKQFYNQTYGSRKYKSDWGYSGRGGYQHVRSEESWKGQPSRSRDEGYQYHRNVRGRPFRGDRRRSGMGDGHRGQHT
Method in brief: as §1

OTUD5 = target: T5, OTUD5 (UniProt Q96G74)
T5 sequence (whole entry): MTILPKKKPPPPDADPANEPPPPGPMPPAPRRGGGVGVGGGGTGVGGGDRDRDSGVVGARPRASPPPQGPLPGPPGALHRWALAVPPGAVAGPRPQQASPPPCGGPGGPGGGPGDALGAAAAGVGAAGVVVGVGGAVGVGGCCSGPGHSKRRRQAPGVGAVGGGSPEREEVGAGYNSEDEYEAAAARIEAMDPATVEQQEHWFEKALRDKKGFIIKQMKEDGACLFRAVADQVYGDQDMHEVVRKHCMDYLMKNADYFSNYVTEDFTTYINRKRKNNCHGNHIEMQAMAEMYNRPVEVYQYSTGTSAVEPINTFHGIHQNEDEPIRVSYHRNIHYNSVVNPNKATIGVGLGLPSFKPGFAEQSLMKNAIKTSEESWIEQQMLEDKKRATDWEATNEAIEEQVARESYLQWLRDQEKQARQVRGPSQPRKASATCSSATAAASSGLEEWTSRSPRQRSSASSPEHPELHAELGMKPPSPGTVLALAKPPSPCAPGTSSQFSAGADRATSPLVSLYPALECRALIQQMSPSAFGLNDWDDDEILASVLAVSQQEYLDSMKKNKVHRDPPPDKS
Method in brief: as §1

Measured: log2 ratio of Biotin-Ahx-Ub-VS probe labelling

O=C(CCl)N(C1=CCCCC1)C1CC1
inactive: ALG13 0.101 | ATXN3 -0.0892 | BAP1 -0.204 | EIF3F -0.311 | EIF3H 0.314 | FAM105A 0.173 | OTUB1 -0.159 | OTUD4 0.037 | OTUD5 -0.182
